FMDV inh = High Throughput Screening for Foot and Mouth Disease Virus Antivirals; FMDV antiviral cell-based qHTS; Potency, µM (highest dose often 57.9 µM), without a hit: top-dose activity change, negative = inhibition, hits mostly inhibitors; 410,000 compounds, 1.2% hits; AID 1159524, 2015; calls by dose curve; tested in HEK293T cells; note: read-out not given here; potency is the fitted concentration of half-maximal effect; nearly all actives have a fitted effect of over 45% in size
HCMV inh = qHTS Assay for inhibitors of the human cytomegalovirus (HCMV). HFF cells, HCMV-luciferase reporter, 72 h; hits give low values. activity change, negative = inhibition, % at 57.5 µM. 410,000 compounds, 4.5% hits. AID 1259415, 2018; in the data active = activity change below about -60%; inconclusive = no clear call, values can overlap the other calls; inactive = above about -39%
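Two compound doses tested in HFFs infected with HCMV-luciferase, MOI 1 PFU/cell, 72 h at 37C. Lysate luminescence read with OneGlo; data normalized against buffer-only and 10uM Salinomycin inhibitor controls.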
Lassa entry inh = qHTS for Inhibitors of binding or entry into cells for Lassa Virus; AID 540256, 2011; Potency, µM (series often up to 37.9 µM), for inactives: top-dose activity change, negative = inhibition, usual class: inhibitors; Lassa virus pseudotype entry inhibition, cell reporter; 300,000 compounds, 1.2% hits; calls by dose curve; tested in HEK293 cells; note: potency is the fitted concentration of half-maximal effect; nearly all actives have a fitted effect of over 50% in size
HCV inh = qHTS Assay for Inhibitors of Hepatitis C Virus (HCV); Huh7.5.1 HCVcc-Cre infection, luciferase reporter, 44 h; Potency, µM (top dose mostly 41.8 µM), for the others: top-dose activity change, negative = inhibition, hits mostly inhibitors; 340,000 compounds, 3.4% hits; AID 651820, 2012; active = well fitted inhibition curve with a large enough effect; inconclusive = small, poorly fitted or top-dose-only effect, or another doubt; inactive = no such curve, though single readings can be large or run the other way; note: potency is the fitted concentration of half-maximal effect
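Cells (1,000/well) were plated 4 h before compound, then infected with HCVcc-Cre virus (~0.5 moi). After 44 h further culture, infection was read as luciferase luminescence following a 15 min substrate incubation at room temperature.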
MARV entry inh = qHTS for inhibitors of binding or entry into cells for Marburg Virus. Marburg virus pseudotyped entry inhibition, cell reporter. Potency, µM (series often up to 37.8 µM), for the others: at the highest dose activity change, negative = inhibition, actives largely listed as inhibitors. 300,000 compounds, 1.8% hits; calls by dose curve; tested in HEK293 cells; note: potency is the fitted concentration of half-maximal effect
* = called active by the depositor; u = inconclusive; x = no result shown; ! = repeats disagree; [ ] = remark or other dose. Rows were chosen to be rich in hits. Some 7.9% of all compounds tested hit in one or more screens of this group. % is set by controls: 0 for no effect and ±100 for the full control effect.

SMILES	FMDV inh	HCMV inh	Lassa entry inh	HCV inh	MARV entry inh
CC1(C)Oc2ccc3ccc(=O)oc3c2/C(=C/O)C1=O	-7%	-7	6%	-4%	24%
Cc1c(C)n(CCCN(C)C)c2ncnc(NC3CCCCC3)c12	-7%	12	u	-24%	10µM*
O=S(=O)(c1ccccc1)N1N=C(c2ccc(O)cc2)CC1c1ccco1 (stereo not drawn)	u	u	x	10µM*	x
CCCN1CCc2c(sc(NC(=O)CCS(=O)(=O)c3ccccc3)c2C(=O)OC)C1	-11%	-9	-22%	3%	u
COc1ccc(-n2c(=O)cnc3cnc(N4CCOCC4)nc32)cc1	-13%	x	x	x	x
COc1cccc2cc(-c3cc(=O)oc4cc(C)c(OCC(C)=O)cc34)oc12	-24%	24	x	u	x
Cc1nc2nc(SCC(=O)NCCc3ccccc3)nn2c(C)c1Cc1c(F)cccc1Cl	1%	8	5%[46.1 µM]	x	-24%[46.1 µM]
C[C@@H](C(=O)OC1C[C@H]2CC[C@@H](C1)N2C)c1ccc(Br)cc1 (stereo partly drawn)	1%	x	x	x	x
COCCOc1ccc(C(F)(F)F)cc1NC(=O)c1ccc(C(F)(F)F)cc1	-17%	5	0%	-4%	u
Cc1nc2cc(-c3ccccc3)sc2c(=O)n1N	7.1µM*	-89*	u	-14%	u
Cc1cccn2c(=O)c3cc(C(=O)NCCN4CCOCC4)c(=N)n(CCc4ccccc4)c3nc12	-7%	-85*	-24%	u	u
Cc1cccc(CC2CC(=O)N(c3nc4ccccc4s3)C2=O)c1 (stereo not drawn)	-13%	-15	-16%[46.1 µM]	2%	-19%[46.1 µM]
CCC(=O)c1ccc(OCc2ccccc2)c(OC)c1	73%	97	u	u	u
C=CCNCC(=O)Nc1sc2c(c1C(=O)Nc1ccc(OC)cc1OC)CCC2	-27%	0	x	10µM*	x
COc1cccc(C(=O)C2CCCN(Cc3ccccn3)C2)c1 (stereo not drawn)	-18%	46	-4%	-4%	-26%[46.1 µM]
O=C(NCc1ccccc1Cl)c1ccc2c(c1)N(Cc1ccccc1)C(=O)CS2	23%	-65*	-27%[46.1 µM]	x	x
CCCCOc1cccc(C(=O)Nc2cc(NC(=O)c3ccco3)ccc2OC)c1	0%	-104*	-24%[46.1 µM]	x	u
Cc1ccc(C(=O)OC(C(=O)O)C(OC(=O)c2ccc(C)cc2)C(=O)O)cc1 (stereo not drawn)	-5%	-12	x	13%	x
COc1cccc(OC)c1C(=O)Nc1cc(C)nn1-c1nc2ccccc2[nH]1	-25%	7	11µM*	11µM*	u
Cc1ccc(C)c(N2CCN(C(=O)Cn3ncc4c(=O)oc5ccccc5c43)CC2)c1	-14%	0	-8%[46.1 µM]	x	u
CCOC(=O)C1(CCOc2ccccc2)CCN(Cc2ccc(O)c(OCC)c2)CC1	-26%	20	u	u	11µM*
CN(C)C(CNc1ncnc2sc3c(c12)CCCCC3)c1ccco1 (stereo not drawn)	u	-68*	-21%	u	u
O=C(COC(=O)c1ccccc1O)NC12CC3CC(CC(C3)C1)C2	-21%	-4	-9%	-11%	u
CC(C)C[C@H](NC(=O)NCc1ccc(F)cc1)C(=O)O	4%	6	-3%	26%	8%
CC(C)N1CCC1(C)C(=O)Nc1nc2ccccc2[nH]1 (stereo not drawn)	-8%	27	x	x	x
SMILES	FMDV inh	HCMV inh	Lassa entry inh	HCV inh	MARV entry inh
N#C/C(=C\c1ccc([N+](=O)[O-])o1)C(=O)Nc1ccc(F)cc1	u	-78*	-10%	-24%	u
COc1ccc(NC(=O)c2c(C)nn(Cc3ccccc3)c2Cl)cc1S(=O)(=O)N1CCOCC1	u	-72*	x	u	x
CCOC(=O)N1CCN(S(=O)(=O)c2ccc(C(=O)Nc3sc4c(c3C(=O)OC)CCN(C)C4)cc2)CC1	-12%	-62*	-10%[46.1 µM]	u	u
CCCCn1c(N)c(N(CCC(C)C)C(=O)COC(=O)c2ccc([N+](=O)[O-])s2)c(=O)[nH]c1=O	-23%	-95*	1%	u	-1%
COc1ccc2cc(C(N)=O)c(=Nc3ccc(C)cc3)oc2c1	10%	-83*	u	-23%	u
Cc1cc(C)cc(NC(=O)c2oc3ccc4c(c3c2C)C(=O)CC(C)(C)O4)c1	-3%	-105*	7%[46.1 µM]	x	x
COC(=O)c1cc(=O)n(CCc2ccc(OC)cc2)c(=Nc2ccc(F)c(Cl)c2)s1	22µM*	u	x	u	-2%
CN(C)CC(O)CN1C(=O)N(CN2C(=O)N(CC(O)CN(C)C)C(=O)C2(C)C)C(C)(C)C1=O (stereo not drawn)	7%	-62*	-2%	4%	-25%[46.1 µM]
O=c1[nH]c(=S)[nH]c2sc3c(c12)CCCCCC3	-7%	-8	1%	29%	u
Cn1cnnc1SCc1ccc(C(=O)N=Nc2c(O)n(Cc3ccc(Cl)cc3)c3ccccc23)cc1	-25%	-33	u	10µM*	u
O=C(c1cc(-c2ccc(Cl)cc2)on1)N1CCOCC1	-41%	51	9.2µM*	3%	u
O=C(c1ccccc1F)N1CC(=O)N2[C@H](CO)[C@H](c3ccc(Br)cc3)[C@@H]2C1	x	-9	x	x	x
CCN(CC)c1ccc(S(=O)(=O)N2CCOCC2)cc1NC(=O)COC(=O)C1=COCCO1	5%	-27	3%	-5%	-2%[46.1 µM]
CCO[C@@H]1OC(C(=O)Nc2ccccc2)=C[C@H](c2ccccc2)[C@H]1CCCO	-16%	-61*	x	1%	x
Cc1ccc2c(c1)[C@@H]1CN(C)CC[C@@H]1N2C(=O)Nc1cccc(C(F)(F)F)c1	-13%	-1	-7%	10µM*	u
COc1ccccc1N=c1oc2cc(O)ccc2cc1C(N)=O	30%	-36	-28%	5%	-28%
Brc1ccc(-c2csc(NNC3=NCCCCC3)n2)cc1	29%	u	u	u	-13%
Cc1c(C(=O)NCc2cccnc2)oc2ccc(S(=O)(=O)N3CCCCC3)cc12	u	-83*	-5%	u	-7%
COC(=O)CSc1nc(N)c(C#N)c(-c2ccc(O)cc2)c1C#N	4µM*	5	x	1%	4%
Oc1ccccc1CNc1ccc(OC(F)(F)F)cc1	-9%	-21	-2%	u	-9%[46.1 µM]
O=c1cc(-c2ccc(F)cc2)oc2ccccc12	23%	15	6%	-7%	u
Cc1ccc(OCC(=O)Nc2ccon2)c([N+](=O)[O-])c1	39%	12	x	-1%	x
Cc1ccccc1-c1nc(CS(=O)(=O)CC(=O)Nc2c(C)cccc2C)c(C)o1	-30%	-78*	-14%[46.1 µM]	x	-3%[46.1 µM]
Cc1nn2c(-c3cccc(NC(=O)c4ccc(Cl)cc4)c3)nnc2c2ccccc12	-10%	-29	0%[46.1 µM]	x	-3%[46.1 µM]
c1csc(CCNc2ncnc3sc4c(c23)CCC4)c1	13µM*	-89*	x	7.9µM*	x

Screens (PubChem BioAssay)
